Assay results published in the supplement of paper PMC11732987, “Enantioselective OTUD7B fragment discovery through chemoproteomics screening and high-throughput optimisation” (Communications Chemistry, 2025).

Key:
Test in all cases: log2 ratio of Biotin-Ahx-Ub-VS probe labelling (fragment/DMSO); higher = less target engagement (more negative = stronger competition), active = hit call of the paper (q ≤ 0.05, log2 ratio ≤ -1)
Details in all cases: compound concentration: 200 uM; treatment time: 3 h
[1] = biological target: USP34 (UniProt Q70CQ2)
In short: (§1)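 HEK293T lysate, 495 µg per sample in Tris/CHAPS/IGEPAL buffer with protease inhibitors, was treated in triplicate with fragment at 200 µM or vehicle for 3 h and then with Biotin-Ahx-Ub-VS at 0.5 µM final for 1 h. Labelled DUBs were NeutrAvidin-enriched, digested with LysC and trypsin, and run by diaPASEF LC-MS/MS. Spectronaut label-free quantities were global-median-normalised, and values are average log2 fragment/vehicle ratios by unpaired t-test on proteins with ≥2 unique peptides.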

[2] = biological target: T1, USP36 (UniProt Q9P275)
T1 sequence (whole entry): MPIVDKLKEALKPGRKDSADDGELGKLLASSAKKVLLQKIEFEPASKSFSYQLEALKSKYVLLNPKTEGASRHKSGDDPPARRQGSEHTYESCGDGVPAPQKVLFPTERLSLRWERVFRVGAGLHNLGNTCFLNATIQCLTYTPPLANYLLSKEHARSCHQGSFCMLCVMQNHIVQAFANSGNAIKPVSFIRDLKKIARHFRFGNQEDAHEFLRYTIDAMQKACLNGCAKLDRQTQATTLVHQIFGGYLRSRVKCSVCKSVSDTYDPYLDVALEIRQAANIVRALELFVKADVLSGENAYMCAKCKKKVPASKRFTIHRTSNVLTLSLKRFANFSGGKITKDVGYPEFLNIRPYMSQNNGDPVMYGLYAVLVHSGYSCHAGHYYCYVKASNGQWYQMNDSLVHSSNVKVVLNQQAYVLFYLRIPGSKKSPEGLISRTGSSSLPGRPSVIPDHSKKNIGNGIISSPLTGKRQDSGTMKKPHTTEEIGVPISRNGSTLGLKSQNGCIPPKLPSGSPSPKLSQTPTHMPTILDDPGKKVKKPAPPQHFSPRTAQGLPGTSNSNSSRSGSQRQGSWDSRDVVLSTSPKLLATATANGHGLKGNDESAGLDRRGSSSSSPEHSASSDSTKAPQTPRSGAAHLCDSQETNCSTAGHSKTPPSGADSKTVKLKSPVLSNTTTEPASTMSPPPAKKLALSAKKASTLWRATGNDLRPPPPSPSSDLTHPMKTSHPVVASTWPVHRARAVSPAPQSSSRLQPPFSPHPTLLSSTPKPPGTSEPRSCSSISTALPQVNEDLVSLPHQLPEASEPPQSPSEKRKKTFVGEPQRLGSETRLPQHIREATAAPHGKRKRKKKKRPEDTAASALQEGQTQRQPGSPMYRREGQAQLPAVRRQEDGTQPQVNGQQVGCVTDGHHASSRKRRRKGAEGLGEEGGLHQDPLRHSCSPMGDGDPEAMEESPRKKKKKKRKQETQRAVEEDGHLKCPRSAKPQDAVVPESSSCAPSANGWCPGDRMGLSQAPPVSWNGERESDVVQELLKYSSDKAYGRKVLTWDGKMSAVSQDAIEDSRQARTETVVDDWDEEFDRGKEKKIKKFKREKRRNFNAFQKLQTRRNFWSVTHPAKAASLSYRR
In short: as §1

[3] = biological target: T2, USP38 (UniProt Q8NB14)
T2 sequence (whole entry): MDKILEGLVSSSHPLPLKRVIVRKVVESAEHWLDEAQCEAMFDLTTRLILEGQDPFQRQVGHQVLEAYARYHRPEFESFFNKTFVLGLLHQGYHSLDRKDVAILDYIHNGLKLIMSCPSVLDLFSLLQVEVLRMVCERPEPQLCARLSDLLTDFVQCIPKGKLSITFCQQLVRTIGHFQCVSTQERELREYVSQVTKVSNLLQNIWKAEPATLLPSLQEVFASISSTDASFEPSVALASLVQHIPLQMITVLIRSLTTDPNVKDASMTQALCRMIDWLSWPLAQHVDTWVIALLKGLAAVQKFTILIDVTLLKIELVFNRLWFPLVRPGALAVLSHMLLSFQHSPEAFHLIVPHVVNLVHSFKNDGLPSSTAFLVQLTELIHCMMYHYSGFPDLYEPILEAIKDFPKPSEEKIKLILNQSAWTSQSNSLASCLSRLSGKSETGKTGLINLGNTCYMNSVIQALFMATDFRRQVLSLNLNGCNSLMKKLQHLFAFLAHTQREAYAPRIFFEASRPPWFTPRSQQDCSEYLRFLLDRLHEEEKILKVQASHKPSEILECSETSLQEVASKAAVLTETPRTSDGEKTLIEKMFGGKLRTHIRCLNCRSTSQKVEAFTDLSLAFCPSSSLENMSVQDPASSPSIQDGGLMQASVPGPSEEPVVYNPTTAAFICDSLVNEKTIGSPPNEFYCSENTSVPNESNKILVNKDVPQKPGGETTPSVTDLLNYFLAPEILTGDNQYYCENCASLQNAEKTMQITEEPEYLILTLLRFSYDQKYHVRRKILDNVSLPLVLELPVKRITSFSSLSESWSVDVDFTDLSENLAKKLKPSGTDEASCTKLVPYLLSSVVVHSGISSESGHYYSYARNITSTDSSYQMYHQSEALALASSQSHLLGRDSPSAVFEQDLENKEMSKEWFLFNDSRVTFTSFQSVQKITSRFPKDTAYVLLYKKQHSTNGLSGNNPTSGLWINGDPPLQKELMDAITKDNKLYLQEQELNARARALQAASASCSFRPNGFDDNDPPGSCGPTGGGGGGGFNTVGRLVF
In short: as §1

[4] = biological target: T3, USP39 (UniProt Q53GS9)
T3 sequence (whole entry): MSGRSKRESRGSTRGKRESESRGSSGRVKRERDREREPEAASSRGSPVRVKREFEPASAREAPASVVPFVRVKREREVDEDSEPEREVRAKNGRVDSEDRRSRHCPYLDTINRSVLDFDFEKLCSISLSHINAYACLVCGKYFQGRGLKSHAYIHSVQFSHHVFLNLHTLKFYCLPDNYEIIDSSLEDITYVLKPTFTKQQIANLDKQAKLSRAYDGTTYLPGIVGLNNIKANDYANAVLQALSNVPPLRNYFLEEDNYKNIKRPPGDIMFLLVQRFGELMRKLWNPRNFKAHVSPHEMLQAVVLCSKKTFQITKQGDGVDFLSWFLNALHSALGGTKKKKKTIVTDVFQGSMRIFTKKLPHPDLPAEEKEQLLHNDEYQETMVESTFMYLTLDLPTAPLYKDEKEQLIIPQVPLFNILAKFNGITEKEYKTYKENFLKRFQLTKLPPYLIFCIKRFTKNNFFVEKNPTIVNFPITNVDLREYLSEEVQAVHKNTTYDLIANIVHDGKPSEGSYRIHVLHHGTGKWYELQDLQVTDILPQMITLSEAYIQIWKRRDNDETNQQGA
In short: as §1

[5] = biological target: T4, USP4 (UniProt Q13107)
T4 sequence (whole entry): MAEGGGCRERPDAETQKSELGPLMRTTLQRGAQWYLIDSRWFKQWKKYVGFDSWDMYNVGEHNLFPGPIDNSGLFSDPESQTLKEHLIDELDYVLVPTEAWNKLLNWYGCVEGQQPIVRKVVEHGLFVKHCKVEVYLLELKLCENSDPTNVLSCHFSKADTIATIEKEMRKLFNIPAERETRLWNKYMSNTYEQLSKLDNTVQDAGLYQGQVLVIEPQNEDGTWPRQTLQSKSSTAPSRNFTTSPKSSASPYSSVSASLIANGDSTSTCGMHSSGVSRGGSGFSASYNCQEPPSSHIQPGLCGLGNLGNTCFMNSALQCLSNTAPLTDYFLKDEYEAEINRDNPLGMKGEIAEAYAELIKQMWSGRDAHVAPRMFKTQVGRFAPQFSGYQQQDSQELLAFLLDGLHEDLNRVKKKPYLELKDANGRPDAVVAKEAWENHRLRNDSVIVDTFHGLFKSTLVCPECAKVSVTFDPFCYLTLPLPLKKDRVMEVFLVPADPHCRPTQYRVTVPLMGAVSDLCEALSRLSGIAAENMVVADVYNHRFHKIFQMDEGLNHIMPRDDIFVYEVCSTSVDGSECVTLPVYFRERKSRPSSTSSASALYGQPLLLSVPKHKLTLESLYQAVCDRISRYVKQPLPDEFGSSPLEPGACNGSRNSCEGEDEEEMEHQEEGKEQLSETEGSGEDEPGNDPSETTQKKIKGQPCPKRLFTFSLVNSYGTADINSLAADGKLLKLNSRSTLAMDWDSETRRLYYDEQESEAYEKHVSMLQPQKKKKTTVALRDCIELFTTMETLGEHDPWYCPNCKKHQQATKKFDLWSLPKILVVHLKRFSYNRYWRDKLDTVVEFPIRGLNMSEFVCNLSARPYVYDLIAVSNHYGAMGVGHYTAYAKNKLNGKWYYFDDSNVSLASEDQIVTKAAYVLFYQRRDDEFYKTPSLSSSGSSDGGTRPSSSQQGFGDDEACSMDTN
In short: as §1

Measured: log2 ratio of Biotin-Ahx-Ub-VS probe labelling

Sequence of USP34 (Q70CQ2 whole entry, the tested form may be a part): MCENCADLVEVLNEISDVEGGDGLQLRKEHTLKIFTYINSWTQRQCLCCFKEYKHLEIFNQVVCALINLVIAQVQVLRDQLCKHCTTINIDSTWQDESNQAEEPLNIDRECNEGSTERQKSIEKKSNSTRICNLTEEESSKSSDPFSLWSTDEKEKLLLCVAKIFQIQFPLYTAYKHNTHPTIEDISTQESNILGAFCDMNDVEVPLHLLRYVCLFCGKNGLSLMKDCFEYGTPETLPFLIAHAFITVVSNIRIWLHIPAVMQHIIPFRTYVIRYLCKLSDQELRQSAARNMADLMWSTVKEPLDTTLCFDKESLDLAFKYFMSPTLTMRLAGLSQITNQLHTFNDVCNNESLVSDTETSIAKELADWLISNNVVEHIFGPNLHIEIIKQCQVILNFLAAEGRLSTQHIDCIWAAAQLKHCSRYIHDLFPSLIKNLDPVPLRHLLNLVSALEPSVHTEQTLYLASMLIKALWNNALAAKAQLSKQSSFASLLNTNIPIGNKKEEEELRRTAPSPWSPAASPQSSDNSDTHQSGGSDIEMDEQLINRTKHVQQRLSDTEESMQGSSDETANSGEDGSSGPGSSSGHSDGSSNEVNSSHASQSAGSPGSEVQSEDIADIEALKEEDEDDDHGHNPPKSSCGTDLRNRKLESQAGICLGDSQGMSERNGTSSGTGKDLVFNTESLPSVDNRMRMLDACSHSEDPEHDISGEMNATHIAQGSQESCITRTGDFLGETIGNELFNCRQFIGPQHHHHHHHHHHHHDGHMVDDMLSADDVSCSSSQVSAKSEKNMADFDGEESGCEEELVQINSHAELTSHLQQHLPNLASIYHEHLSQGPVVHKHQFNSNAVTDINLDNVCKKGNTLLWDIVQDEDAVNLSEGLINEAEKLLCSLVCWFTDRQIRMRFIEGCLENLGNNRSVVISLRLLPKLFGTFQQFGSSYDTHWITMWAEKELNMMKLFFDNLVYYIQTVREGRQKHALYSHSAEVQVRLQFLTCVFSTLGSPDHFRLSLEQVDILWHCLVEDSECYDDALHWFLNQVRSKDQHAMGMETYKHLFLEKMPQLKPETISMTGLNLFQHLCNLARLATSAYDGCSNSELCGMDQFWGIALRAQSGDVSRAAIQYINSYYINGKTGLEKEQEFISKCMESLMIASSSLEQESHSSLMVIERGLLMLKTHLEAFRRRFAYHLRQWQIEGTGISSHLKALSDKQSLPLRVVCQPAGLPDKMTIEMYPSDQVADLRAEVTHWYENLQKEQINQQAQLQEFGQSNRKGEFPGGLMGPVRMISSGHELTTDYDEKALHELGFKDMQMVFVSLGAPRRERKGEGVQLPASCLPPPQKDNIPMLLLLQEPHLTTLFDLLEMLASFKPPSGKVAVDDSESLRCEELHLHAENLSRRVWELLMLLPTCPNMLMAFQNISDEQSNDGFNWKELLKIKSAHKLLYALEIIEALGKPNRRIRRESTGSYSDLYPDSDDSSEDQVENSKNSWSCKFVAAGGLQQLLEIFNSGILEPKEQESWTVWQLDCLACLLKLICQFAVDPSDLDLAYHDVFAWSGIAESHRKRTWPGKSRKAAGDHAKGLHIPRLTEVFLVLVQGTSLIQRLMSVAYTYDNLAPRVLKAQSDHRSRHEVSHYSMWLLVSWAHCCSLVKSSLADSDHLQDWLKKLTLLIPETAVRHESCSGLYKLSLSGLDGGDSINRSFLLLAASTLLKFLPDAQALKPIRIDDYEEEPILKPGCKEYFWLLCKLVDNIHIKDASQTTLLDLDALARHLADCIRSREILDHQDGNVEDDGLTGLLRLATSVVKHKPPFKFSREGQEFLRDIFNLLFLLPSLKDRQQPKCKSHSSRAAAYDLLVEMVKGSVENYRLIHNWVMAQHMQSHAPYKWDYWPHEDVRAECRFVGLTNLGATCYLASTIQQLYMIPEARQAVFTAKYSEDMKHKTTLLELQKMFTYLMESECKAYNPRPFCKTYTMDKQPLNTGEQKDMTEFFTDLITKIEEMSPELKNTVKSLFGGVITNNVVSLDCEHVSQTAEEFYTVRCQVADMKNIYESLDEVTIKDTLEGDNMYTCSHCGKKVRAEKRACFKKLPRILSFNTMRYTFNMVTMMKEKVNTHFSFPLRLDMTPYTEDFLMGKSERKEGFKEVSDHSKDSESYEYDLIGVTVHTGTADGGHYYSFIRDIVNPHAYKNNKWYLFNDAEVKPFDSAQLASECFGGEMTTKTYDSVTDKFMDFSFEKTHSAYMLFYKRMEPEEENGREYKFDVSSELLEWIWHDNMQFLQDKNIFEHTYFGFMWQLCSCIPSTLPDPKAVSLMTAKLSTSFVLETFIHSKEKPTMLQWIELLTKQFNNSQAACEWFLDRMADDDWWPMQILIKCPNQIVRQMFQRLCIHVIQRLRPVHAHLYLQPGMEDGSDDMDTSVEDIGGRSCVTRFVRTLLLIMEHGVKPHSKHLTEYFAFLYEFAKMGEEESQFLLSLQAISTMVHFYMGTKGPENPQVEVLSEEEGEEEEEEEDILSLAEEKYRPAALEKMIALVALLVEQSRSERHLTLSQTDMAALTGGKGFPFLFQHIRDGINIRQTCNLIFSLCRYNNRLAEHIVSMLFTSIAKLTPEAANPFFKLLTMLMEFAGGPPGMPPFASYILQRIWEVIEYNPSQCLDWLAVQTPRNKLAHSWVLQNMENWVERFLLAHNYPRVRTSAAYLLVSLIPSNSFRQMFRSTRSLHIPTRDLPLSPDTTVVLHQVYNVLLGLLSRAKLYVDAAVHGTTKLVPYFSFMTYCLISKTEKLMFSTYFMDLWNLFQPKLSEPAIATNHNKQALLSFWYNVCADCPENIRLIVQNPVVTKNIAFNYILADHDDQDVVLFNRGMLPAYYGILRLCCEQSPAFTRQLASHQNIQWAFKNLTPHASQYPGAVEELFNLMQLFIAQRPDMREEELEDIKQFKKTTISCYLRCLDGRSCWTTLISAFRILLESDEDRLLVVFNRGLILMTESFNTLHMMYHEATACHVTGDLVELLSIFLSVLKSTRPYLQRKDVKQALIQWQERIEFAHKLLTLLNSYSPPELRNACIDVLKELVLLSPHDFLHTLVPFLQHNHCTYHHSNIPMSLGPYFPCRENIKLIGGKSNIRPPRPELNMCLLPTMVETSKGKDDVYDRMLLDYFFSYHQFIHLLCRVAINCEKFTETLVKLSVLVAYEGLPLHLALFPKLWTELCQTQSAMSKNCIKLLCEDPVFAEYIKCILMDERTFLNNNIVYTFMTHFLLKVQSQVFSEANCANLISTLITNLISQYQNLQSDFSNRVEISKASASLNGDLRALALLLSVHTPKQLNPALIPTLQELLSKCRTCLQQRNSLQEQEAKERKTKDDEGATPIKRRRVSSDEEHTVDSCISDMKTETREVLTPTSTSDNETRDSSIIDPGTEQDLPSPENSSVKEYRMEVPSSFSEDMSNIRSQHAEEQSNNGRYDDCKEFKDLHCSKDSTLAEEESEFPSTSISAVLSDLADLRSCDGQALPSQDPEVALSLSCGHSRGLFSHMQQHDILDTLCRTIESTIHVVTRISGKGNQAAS

CNC(=O)Cn1cc(NC(=O)CCl)cn1
inactive: [1] -0.0314 | [2] -0.0542 | [3] -0.0407 | [4] 0.234 | [5] -0.0895
